Laboratory results reported in PubChem BioAssay AID743279 (National Center for Advancing Translational Sciences (NCATS), 2014).
Hit rate of the full screen: of about 360,000 compounds, about 17,000 (4.7%) were called active. Not shown: some 5% with an inconclusive outcome. Shown is part of a subset that was picked to be rich in actives. A number with no mark means an inactive call. Rule as the data show it: active = activity change below about -50%; inconclusive = mostly about -30% to -49%; inactive = weaker than that.

Experiment: qHTS for Inhibitors of Inflammasome Signaling: IL-1-beta AlphaLISA Primary Screen
Details: THP-1 LPS/ATP IL-1B secretion, 16 h; at 57.5 µM, active compounds read low
In short: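 Secreted IL-1B measured by AlphaLISA bead assay after 16 h compound exposure of THP-1 cells; compounds (final up to 57.5 uM) added 1 h before LPS (250 ng/mL) and ATP (1.25 mM) stimulation; lower signal means less secretion.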
% is scaled to controls: 0 for no effect and ±100 for the full control effect.

Row | Structure (SMILES) | activity change
1 | CC(C)(C)N1C(=O)[C@H]2[C@@H](c3ccc(Br)cc3)N3C(=O)N(c4cccc(Cl)c4)C(=O)[C@@]3(C)[C@H]2C1=O | -24.5%
2 | COC(C)(C)[C@]12CC(O)(C(C)C)ON1[C@H]1CCCCC1N2O (stereo partly specified) | 8.62%
3 | Cc1cccc(C)c1-n1nnnc1C(CCc1ccccc1)N1CCN(C/C=C/c2ccccc2)CC1 (stereo unspecified) | -7.14%
4 | CCNc1c(NS(=O)(=O)c2ccc(C3CCCCC3)cc2)c(=O)oc2ccccc12 | 29.7%
5 | CCCNC(=O)C1(C)CCN(Cc2ccc(Cl)c(Cl)c2)C1 (stereo unspecified) | 17.3%
6 | NC(=O)Cc1ccc2sc(-c3ccccc3)nc2c1 | -14.8%
7 | Cc1ccc(CN(C(=O)c2sc3ccccc3c2Cl)C2CCS(=O)(=O)C2)cc1 (stereo unspecified) | -2.89%
8 | O=C(/C=C/c1ccc(Cl)c([N+](=O)[O-])c1)c1ccc(O)cc1 | -99.9% (active)
9 | COc1ccc(S(=O)(=O)N2CCC(C(=O)NCCC(=O)Nc3ccccc3OC)CC2)cc1 | 2.12%
10 | CCOC(=O)[C@]12CCCC=C1N(Cc1ccc3c(c1)OCO3)C(=O)[C@H](CC(=O)N1CCN(C(=O)c3ccco3)CC1)C2 | -17.6%
11 | Cc1nccn1-c1ccc(NC(=O)[C@H]2O[C@@H](n3cnc4c(N)ncnc43)[C@H](O)[C@@H]2O)cc1 | -25.6%
12 | Cc1ccc(S(=O)(=O)N2CCN(C(=O)c3cccs3)CC2)cc1 | 0%
13 | O=C(N/N=C/c1ccc(Cl)cc1)c1nc2ccc([N+](=O)[O-])cc2c(=O)[nH]1 | 7.76%
14 | COc1ccc(C(=O)COC(=O)c2ccc3ccccc3n2)cc1 | 3.46%
15 | Cc1cccc(CS(=O)(=O)c2ncc(Cl)c(C(=O)Nc3ccc(F)cc3)n2)c1 | -93.5% (active)
16 | O=C1NC[C@H](CCCCN2C[C@H](Cc3ccccc3)N(Cc3ccccc3)C(=O)C2=O)N(CCc2ccc(O)cc2)C1=O | 0%
17 | CCCOc1ccc(-c2c(C(=O)N/N=C/c3ccco3)nnn2-c2nonc2N)cc1 | 92.5%
18 | CCOC(=O)c1ccc2[nH]c(C)c(CN3CCN(C)CC3)c(=O)c2c1 | 13.2%
19 | CCOc1cc2ccccc2cc1C(=O)Nc1ccccn1 | 9.73%
20 | Cc1nn(C)c(Cl)c1CN1CCC(n2nccc2NC(=O)C2CCCC2)CC1 | 22.9%
21 | CCS(=O)(=O)Nc1cccc(-c2cc(-c3ccccc3)c3cc(C)ccc3n2)c1 | -99.4% (active)

Row | Structure (SMILES) | activity change
22 | O=C(c1cc(COc2ccc(F)cc2F)on1)N1CCOCC1 | 4.05%
23 | COC(=O)C[C@H]1C[C@@H]2c3cc(N(C)C)ccc3O[C@@H]2[C@H](CO)O1 | 13.8%
24 | Cc1nn(-c2ccccc2)c(Cl)c1/C=N/NC(=O)c1nn(C)cc1[N+](=O)[O-] | -65.7% (active)
25 | CC1Oc2ccccc2N(Cc2cccnc2)C1=O (stereo unspecified) | -12.7%
26 | COc1cc(CC(=O)Nc2nc(-c3ccc(F)c(F)c3)cs2)cc(OC)c1OC | -57% (active)
27 | Cc1cccc(N(C(=O)c2csnn2)C(C(=O)NCc2ccccc2)c2ccncc2)c1 (stereo unspecified) | -12.7%
28 | O=S1(=O)CCOC[C@H](Cc2ccccc2)N1Cc1ccccc1Br | -7.15%
29 | COc1ccc(S(=O)(=O)N2CCCCCC2)cc1C(=O)N(C)Cc1cccc(OC)c1OC | -8.59%
30 | O=C1NC[C@H](Cc2ccc(O)cc2)N(C[C@@H]2CCCN2C[C@H](Cc2ccccc2)N2C[C@H](Cc3ccccc3)N(CC3CCCCC3)C(=O)C2=O)C1=O | -15.5%
31 | CCOC(=O)[C@]12CCC=C1N(Cc1ccccc1)C(=O)[C@H](CC(=O)N1CCCC1)C2 | 48.2%
32 | O=C(O)c1ccccc1Cc1ccc(F)c2ccccc12 | 47.2%
33 | COc1ccc2cc(C(=O)O)n(CC(=O)c3ccccc3)c2c1 | 0%
34 | O=C(O)c1ccc([N+](=O)[O-])cc1Sc1ccsc1 | 4.28%
35 | Cc1cccc(C(=O)Nc2ccc(CC(=O)O)cc2)c1 | 0%
36 | CN1OC[C@@H]2CN(C(=O)c3cccnc3)[C@H](c3ccc(N4CCCCC4)cc3)C[C@@H]21 | 3.15%
37 | O=c1[nH][nH]c2c1[C@H](c1ccc(Cl)cc1)O[C@H](CCc1ccccc1)C2 | -5.73%
38 | COCC(=O)Nc1c(C(=O)N2CCCC2)oc2ccccc12 | -21%
39 | Cc1cc(C)cc(NS(=O)(=O)c2ccc(Oc3ncc(C(F)(F)F)cc3Cl)cc2)c1 | -75.1% (active)
40 | CCCNC(=O)C1(C)CCCN(C(=O)c2oc3ccccc3c2C)C1 (stereo unspecified) | 35.7%
41 | COc1cccc(C(O)c2nc(-c3ccc(C)c(C)c3)cs2)c1 (stereo unspecified) | 27%
42 | CC(C)NC(=O)c1ccccc1S(=O)c1ccccc1C#N (stereo unspecified) | -0.788%

Row | Structure (SMILES) | activity change
43 | Cc1cc2c(cc1C)N(Cc1ccccc1)C1=NCCCN12 | -58.1% (active)
44 | O=C(CC1NCCc2ccccc21)Nc1cccc(Cl)c1 (stereo unspecified) | -29.8%
45 | NC(=O)C1(N2CCCCC2)CCN(C2CC(=O)N(Cc3ccc(N4CCCC4=O)cc3)C2=O)CC1 (stereo unspecified) | -8.36%
46 | Cc1ccc(S(=O)(=O)N2CCN(C(=O)CSc3cc(C)ccc3C)CC2)c(C)c1 | -51.4% (active)
47 | Cc1onc(NC(=O)c2ccc([N+](=O)[O-])o2)c1Br | -79.8% (active)
48 | CCOC(=O)[C@]12CCC=C1N(Cc1ccco1)C(=O)[C@H](CC(=O)N1CCSCC1)C2 | -5.81%
49 | C1=C(CCNc2ncnc3c2cnn3-c2ccccc2)CCCC1 | -3.14%
50 | C[C@@H]1CN([C@@H](C)CO)S(=O)(=O)c2ccc(-c3ccc(C(=O)N(C)C)cc3)cc2O[C@@H]1CN(C)Cc1ccccc1C(=O)O | 23.1%
51 | N#CC1(Nc2ccc3c4c(cccc24)CC3)CCCCC1 | 0%
52 | Cc1c(Cl)cccc1NC(=S)NCC(O)c1ccccc1 (stereo unspecified) | -6.92%
53 | O=C(COc1ccc(Br)cc1F)NC1CCN(Cc2ccccc2)CC1 | -25.9%
54 | COc1ccc(S(=O)(=O)N[C@@H]2C=C[C@@H](CC(=O)N3CCc4ccccc4C3)O[C@@H]2CO)cc1 | 12.3%
55 | CC(C)=CCCC1(C)C=Cc2c(ccc3c2[nH]c2cc(O)c(C)cc23)O1 (stereo unspecified) | -71.6% (active)
56 | CC(C)(C)OC(=O)NCCCCCNC(=O)c1nc[nH]c1C(=O)NCc1ccccc1 | 11%
57 | COC(=O)c1ccccc1NC(=O)Cc1ccccc1OC | 7.67%
58 | Cc1ccc(SC(=O)COc2ccc(C)c(C)c2)cc1 | -70% (active)
59 | CCOC(=O)c1c(C)[nH]c(C)c1C(=O)COC(=O)/C=C/c1cccc([N+](=O)[O-])c1 | -15%
60 | C=CCn1c(SCC(=O)c2ccc(Br)cc2)nnc1C(C)NC(=O)Cc1ccc(OC)cc1 (stereo unspecified) | 18.8%
61 | Oc1ccc(-n2nnnc2SCc2c(F)cccc2Cl)cc1 | -11.4%
